D1 potentiator: Potentiators of Human D1 Dopamine Receptor: qHTS. D(1A) dopamine receptor (Homo sapiens), P21728. HEK293 TREx D1 cells, calcium flux, dopamine EC20 potentiation. potentiation, % at 10 µM. 0.036% of 360,000 active. AID 504651, 2011; in the data active means potentiation above about 30%
TRHR ag: qHTS for Small Molecule Agonists and Allosteric Enhancers of Human TRH Receptor: Primary Screen for Agonists. TRHR cells, calcium flux fluo-8, FDSS agonist mode. Thyrotropin-releasing hormone receptor (Homo sapiens), P34981. 0.18% of 360,000 active. activation, % at 2 µM
Target sequence (P34981 whole entry, looked up): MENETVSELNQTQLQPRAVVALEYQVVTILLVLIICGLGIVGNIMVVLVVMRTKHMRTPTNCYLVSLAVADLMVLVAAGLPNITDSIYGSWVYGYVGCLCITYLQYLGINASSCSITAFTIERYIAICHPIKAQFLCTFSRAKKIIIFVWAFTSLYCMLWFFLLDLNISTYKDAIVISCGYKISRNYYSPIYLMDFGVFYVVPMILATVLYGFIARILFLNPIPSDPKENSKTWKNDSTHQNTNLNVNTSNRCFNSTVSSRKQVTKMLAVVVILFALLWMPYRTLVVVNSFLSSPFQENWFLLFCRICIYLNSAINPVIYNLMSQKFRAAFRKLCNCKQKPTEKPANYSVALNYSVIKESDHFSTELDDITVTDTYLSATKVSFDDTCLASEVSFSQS
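TRHR-expressing cells, plated overnight in medium with 10% serum, were loaded with fluo-8 calcium dye at room temperature. After a 10 s baseline, library compound was pin-added and calcium release was recorded kinetically (ex 480/em 530) as agonist response.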
D1 antagonist: Antagonist of Human D 1 Dopamine Receptor: qHTS; 3.2% of 360,000 active; HEK293 TREx D1 cells, calcium flux, dopamine EC80; active compounds read low; D(1A) dopamine receptor (Homo sapiens), P21728; activity change, negative = inhibition, % at 10 µM; in the data active means activity change below about -30%
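Kinetic fluorescence of a calcium dye serves as the read-out. D1-expressing Hek293 Trex cells, induced overnight at 30 C, are exposed to compound for 180 s before an EC80 dopamine addition, then read 180 s further.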
D1 agonist: Allosteric Agonists of the Human D1 Dopamine Receptor: qHTS; HEK293 T-REx D1 cells, calcium flux, agonist mode; 1% of 360,000 active; D(1A) dopamine receptor (Homo sapiens), P21728; activation, % at 2 µM; AID 504660, 2011
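Inducible HEK293 T-REx D1 cells, force-coupled to calcium signalling, were plated at 4000 cells/well with tetracycline and held overnight at 30 C. After no-wash calcium dye loading, compound-evoked calcium rise over 180 s flagged agonists.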
TRHR PAM: qHTS for Small Molecule Agonists and Allosteric Enhancers of Human TRH Receptor: Primary Screen for Enhancers | Thyrotropin-releasing hormone receptor (Homo sapiens), P34981 | TRHR cells, fluo-8 calcium fluorescence, EC20 TRH enhancement | enhancement, % at 2 µM | 0.66% of 360,000 active; in the data active means enhancement above about 30%
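Enhancer read-out: after compound pinning and an initial kinetic agonist-mode read, an EC20 of TRH (10 nM final) was injected and fluo-8 calcium signal (Ex 480/Em 530) followed at 1 s/cycle for 100 cycles in TRHR-expressing cells.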
Each line names hits and unclear results; the compound was inactive in the other large screens; ! = repeats disagree. A selection: hits, their analogues and other compounds. The true share with any hit is near 4.7%. Unless noted, no stated cut-off is given here; in the data, active means activation above about 30%; inactive means the rest.

O=S(=O)(Nc1c(Br)cc(Br)c2cccnc12)C1CC1	none
CCN(CC)C(=O)CSc1nc(-c2ccco2)cc(C(F)(F)F)c1C#N	none
CS(=O)(=O)c1ccc2nc(NC(=O)Nc3cccc(Cl)c3)sc2c1	D1 agonist 34
Cc1ccc(CNC(=O)C(C)n2nc(C)n3c(cc4sccc43)c2=O)cc1 (stereo not drawn)	none
Cc1nc(-c2ccccc2)sc1C(=O)NN	none
CC(=O)Oc1cccc(N2C(=O)c3ccccc3C2=O)c1	D1 antagonist -31
CC(C)(C)c1ccc(S(=O)(=O)NC(Cc2ccccc2)C(=O)O)cc1 (stereo not drawn)	D1 antagonist -32.5
Cc1ccc(NC(=O)c2ccc(-c3cccc(Cl)c3C)o2)cc1	TRHR PAM 35.9
COC(=O)c1ccc(NC(=O)COc2ccc([N+](=O)[O-])cc2)cc1	D1 antagonist -35.1
CSc1cccc(NS(=O)(=O)c2ccc3[nH]cc(C(=O)N4CCCC4)c(=O)c3c2)c1	none
Cc1ccccc1-c1noc(-c2ccc(NCc3ccco3)c([N+](=O)[O-])c2)n1	none
COc1ccc(C2Nc3ccccc3NC3=C2C(=O)CC(C)(C)C3)c(OC)c1OC (stereo not drawn)	none
CNc1ccc(C(=O)OCC(=O)Nc2ccnn2C(C)C)cc1[N+](=O)[O-]	D1 antagonist -42
Cc1ccc2cc(CN(CC(C)C)C(=O)C3CCCO3)c(=O)[nH]c2c1 (stereo not drawn)	none
CC(C)c1ccc(S(=O)(=O)N2CCN(C(=O)c3ccncc3)CC2)cc1	D1 antagonist -31 (no result: D1 potentiator)
Cc1ccc(S(=O)(=O)NCCC(=O)OCC(=O)Nc2cccc(Cl)c2)cc1	D1 antagonist -42
CCOC(=O)c1c(NC(=O)CSc2nnc(Cc3ccccc3)o2)sc(C(C)=O)c1C	D1 antagonist -36
Cn1c(=O)c(NC2CCCCC2)c2c3c(cccc31)C(=O)c1ccccc1-2	TRHR ag 218.9, D1 antagonist -68.0, D1 agonist 454.8
COc1ccc(OC)c(CNC(=O)CCCn2ccc3cc(S(=O)(=O)N4CCCC4)ccc32)c1	D1 antagonist -32.6!
Cc1ccccc1NCc1cccn1-c1nnc(N2CCC(C)CC2)s1	none
O=C(CCc1ccccc1Cl)Nc1cccc(S(=O)(=O)N2CCCC2)c1	D1 antagonist -32.5
C=CCN1C(=O)c2cccc3c(N4CCCCC4)ccc(c23)C1=O	TRHR ag 34.5, D1 agonist 88.6
O=C(NC(Nc1nc2ccc([N+](=O)[O-])cc2s1)(C(F)(F)F)C(F)(F)F)c1ccccc1Cl	D1 antagonist -36
CC(C)c1ccc(S(=O)(=O)N2CCC(n3c(C(F)(F)F)nc4cccnc43)CC2)cc1	none
CCOc1ccc(NS(=O)(=O)c2ccc(C(=O)N3CCCCCC3)cc2)cc1	D1 agonist 59
COc1ccc(C(=O)c2c(C)c3ccccc3n2CC(O)CNC(C)C)cc1 (stereo not drawn)	D1 agonist 60
Cc1cc(C)cc(OCC(=O)N/N=C/c2ccc([N+](=O)[O-])o2)c1	D1 antagonist -38
CN(C)S(=O)(=O)c1cc(NC(=O)Cn2ccsc2=N)ccc1Cl	D1 antagonist -30
CCC1CCc2nc3sc(C(=O)Nc4ccc(C)cc4C)c(N)c3cc2C1 (stereo not drawn)	none
O=C(Nc1ccc(-c2nc3cc(Cl)ccc3o2)cc1)c1cc(Br)ccc1Cl	none
CC1Oc2ccccc2C=C1/C=N/NC(=O)c1ccccc1O (stereo not drawn)	D1 antagonist -40
Cc1cc(C)cc(C(=O)N2CC(=O)Nc3ccc(C)cc3C2c2ccccc2)c1 (stereo not drawn)	none
CC(=O)N1CCSc2ccc(S(=O)(=O)NCc3ccccc3)cc21	none
S=C(NCc1ccc2c(c1)OCO2)NC1CCN(Cc2ccccc2)CC1	D1 agonist 38
Cc1cc(C(C)(C)C)ccc1OCCCCN1CCCC1	none
COc1ccc(NCC(=O)N2CCCC2)cc1Cl	D1 antagonist -30
CN(C)CCN(C(=O)c1ccc(S(=O)(=O)N2CCc3ccccc32)cc1)c1nc2ccc(F)cc2s1	D1 antagonist -36
O=c1c(N2CCc3ccccc3C2)csc2ccccc12	none
Cc1cccc(NCc2cccc3ccccc23)n1	D1 antagonist -91
O=C1CN2C(=N1)N(Cc1ccccc1)c1ccccc12	D1 antagonist -87
CC(C)Oc1ccc(CNC(=O)c2ccc3nc(C(C)C)oc3c2)cc1	none
O=C(NCC1CCCO1)c1cccc(Oc2ccc([N+](=O)[O-])cc2)c1 (stereo not drawn)	D1 antagonist -35
C=CCC(CC=C)(CNC(=O)C(=O)Nc1cccc(C(F)(F)F)c1)c1ccccc1	D1 agonist 30
Cc1nn(CC(=O)NCCc2ccco2)c(=O)c2nn(-c3ccccc3)c(C)c12	none
CCc1ccc(NC(=O)c2sc3nc(C)c(C(=O)Nc4ccc(C)cc4C)c(-c4ccco4)c3c2N)cc1	D1 agonist 46
CCOC(=O)c1cc(C)n(CC2CCC(C(=O)Nc3ccc(Cl)cc3)CC2)c1C (stereo not drawn)	D1 antagonist -34
CC(=O)Nc1cccc(C(=O)OCC(=O)c2ccccc2Cl)c1	none
COc1ccc2c(c1)Cc1sc(NC(=O)c3ccc(Cl)cc3)nc1-2	none
COc1cc(C(=O)Nc2nonc2-c2ccc(Cl)cc2)cc(OC)c1OC	D1 agonist 30.2
O=C(Cc1ccc(Cl)cc1)N1CCN(c2ccccc2)CC1	none
COc1ccc(Cn2cc3c(-c4ccc(F)cc4)nnc-3c3cc(OC)c(OC)cc32)cc1	none
Cc1nc2ccccn2c1C(=O)NC1CCCc2ccccc21 (stereo not drawn)	D1 antagonist -34
CCc1ccc(OCC(=O)N(Cc2ccc(Cl)cc2)C2CCS(=O)(=O)C2)cc1 (stereo not drawn)	none
COc1cccc(C(=O)C2CCCN(C(=O)CCc3scnc3C)C2)c1 (stereo not drawn)	none
O=C(O)C1CCCCC1C(=O)Nc1ccccc1Nc1ccccc1 (stereo not drawn)	D1 antagonist -41
Cc1ccc(-n2c(-c3nn(C)cc3Cl)n[nH]c2=S)cc1	TRHR PAM 31
COc1ccc(OC)c(CN2CCC(CNC(=O)Nc3cccc(Cl)c3)CC2)c1	none
Cc1cccc(NC(=O)c2ccc(CN3CCN(Cc4ccccc4)CC3)cc2)c1	D1 antagonist -37.4
Cc1ccc2cc(C#N)c(SCC(=O)NCC3CCCO3)nc2c1 (stereo not drawn)	none
